Lassa entry inh: qHTS for Inhibitors of binding or entry into cells for Lassa Virus; actives 1.2% (n = 300,000); Potency, µM (doses to about 37.9 µM), without a hit: top-dose activity change, negative = inhibition, actives largely listed as inhibitors; Lassa virus pseudotype entry inhibition, cell reporter; calls by dose curve; tested in HEK293 cells; further: potency means the concentration at half of the fitted maximal effect; nearly all actives have a fitted effect of over 50% in size
FMDV antiviral: High Throughput Screening for Foot and Mouth Disease Virus Antivirals; actives 1.2% (n = 410,000); Potency, µM (highest dose often 57.9 µM), without a hit: at the top dose activity change, negative = inhibition, actives largely listed as inhibitors; AID 1159524, 2015; FMDV antiviral cell-based qHTS; calls by dose curve; tested in HEK293T cells; further: read-out not given here; potency means the concentration at half of the fitted maximal effect; nearly all actives have a fitted effect of over 45% in size
Marburg entry inh: qHTS for inhibitors of binding or entry into cells for Marburg Virus; Potency, µM (highest dose often 37.8 µM), for the others: top-dose activity change, negative = inhibition, hits mostly inhibitors; AID 540276, 2011; actives 1.8% (n = 300,000); Marburg virus pseudotyped entry inhibition, cell reporter; calls by dose curve; tested in HEK293 cells; further: potency means the concentration at half of the fitted maximal effect
HCV inh: qHTS Assay for Inhibitors of Hepatitis C Virus (HCV) | actives 3.4% (n = 340,000) | Potency, µM (top dose mostly 41.8 µM), without a hit: at the top dose activity change, negative = inhibition, hits mostly inhibitors | Huh7.5.1 HCVcc-Cre infection, luciferase reporter, 44 h | AID 651820, 2012; active means well fitted inhibition curve with a large enough effect; inconclusive means small, poorly fitted or top-dose-only effect, or another doubt; inactive means no such curve, though single readings can be large or run the other way; further: potency means the concentration at half of the fitted maximal effect
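Luciferase read-out (15 sec integration) after a 15 min room-temperature substrate step quantifies HCVcc-Cre infection. Cells, 1,000 per well, had compound added 4 h post-plating, then virus at ~0.5 moi, and were cultured 44 h.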
HCMV antiviral: qHTS Assay for inhibitors of the human cytomegalovirus (HCMV). HFF cells, HCMV-luciferase reporter, 72 h; stronger effect = lower value. activity change, negative = inhibition, % at 57.5 µM. actives 4.5% (n = 410,000). AID 1259415, 2018; in the data active means activity change below about -60%; inconclusive means no clear call, values can overlap the other calls; inactive means above about -39%
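Two compound doses tested in HFFs infected with HCMV-luciferase, MOI 1 PFU/cell, 72 h at 37C. Lysate luminescence read with OneGlo; data normalized against buffer-only and 10uM Salinomycin inhibitor controls.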
Active calls of the source: *; ? = inconclusive; . = no result given; + = active, no number; ! = repeats disagree; [ ] = another dose, or the depositor's remark. Sampled rows, rich in hits. Any-hit rate of the full collection: about 7.9%. On the % scale 0 is the no-effect control and ±100 the full control effect.

SMILES | Lassa entry inh | FMDV antiviral | Marburg entry inh | HCV inh | HCMV antiviral
N#Cc1ccc(C(=O)Nc2ccn(-c3ccccc3)n2)cc1 | 1% | -22% | ? | ? | -75*
NC(=S)NC(=O)/C=C/c1ccccc1 | -35% | 26% | ? | ? | -67*
CCCOc1ccc(CS[C@@H](CC(=O)O)C(=O)O)cc1 | . | . | 17% | . | .
CCN(CC)CCCNc1ccc2ncn3c4ccc(O)cc4c(=O)c1c23 | ? | ? | ? | ? | -90*
O=C(CCl)N(Cc1ccccc1)c1ccccc1 | ? | 22µM* | 16µM* | 5µM* | -98*
CCOC(=O)c1c(N)sc2c1CCC(CC)C2 (centres undefined) | -1% | -18% | -15% | -5% | 14
COCc1ccc(C(=O)N2CCCC(CCC(=O)NCc3ccccc3F)C2)o1 (centres undefined) | 2% | 38% | 5.6µM* | 1% | -19
CCNC(=O)C1(C)CCCN1C(=O)c1ccc(C#N)cc1 (centres undefined) | . | -21% | . | . | 2
COc1cccc2sc3cc(NCc4ccc(C)o4)ccc3c(=O)c12 | . | 23% | . | ? | 83
CC(=O)NC(c1ccco1)c1ccc2cccnc2c1O (centres undefined) | ? | 2% | ? | 7.9µM* | .
COc1ccc(-c2csc3ncnc(NCCO)c23)cc1 | . | ? | . | ? | -87*
Cn1c(-c2ccc3c(c2)OCO3)cc(=O)c2ccccc21 | . | 0% | . | 13% | -27
Cc1c(C(=O)NCc2ccccc2Cl)sc2ncnc(NCC3CCCO3)c12 (centres undefined) | . | -1% | . | . | .
COC(=O)c1ccccc1NC(=O)c1ccc(NS(C)(=O)=O)cc1 | 4% | -22% | 0% | 11µM* | 72
Cc1c(C(=O)NCCc2ccncc2)cnn1-c1nccc(-c2ccccc2C(F)(F)F)n1 | . | -20% | . | . | .
COc1cnn(-c2ccccc2)c(=O)c1SCc1ccc(Cl)c(Cl)c1 | -5% | ? | 0% | -1% | -25
O=C(NC(=S)NC1CCS(=O)(=O)C1)c1ccccc1 (centres undefined) | . | 2% | . | 7% | -29
CN(Cc1c[nH]c2ccccc12)C1CCCCC1 | -16% | -10% | 0% | -28% | -94*
COC(=O)c1c(C)sc(-c2c(-c3cccc(Cl)c3)[nH]c3c2c(=O)[nH]c(=O)n3C)c1O | 8%[46.1 µM] | ? | 12%[46.1 µM] | . | 21
CN1C(=O)C(n2ccc3ccccc32)c2cc(OC(F)(F)F)ccc21 (centres undefined) | . | . | . | . | -9
CCCS(=O)(=O)c1nnnn1-c1cccc(OC)c1 | -23%[14.3 µM] | 28µM* | 26µM* | 8.9µM* | .
NC(=O)c1cc(-c2ccc(F)cc2)cc(-c2ccncc2)c1N | 10% | . | . | . | .
Cc1nc2ccccn2c1C(=O)/C=C/c1ccc(F)cc1 | ? | -21% | -28% | -5% | 79
Cc1ccc(/C=C/C(=O)NCc2cccs2)cc1 | 2µM* | 44% | -2% | -14% | 48
CCC1C=CC=CC[C@H](C)[C@@H](O)[C@](C)(O)C(=O)[C@@H](C)[C@H](O)[C@@H](C)C(=O)[C@H](C)[C@@H](O)[C@H](C)C=CC(=O)OC2[C@@H](C)C(CC1)OC1(CC[C@@H](C)C(C[C@H](C)O)O1)[C@@H]2C (some centres undefined) | . | . | . | 0.89µM* | .
SMILES | Lassa entry inh | FMDV antiviral | Marburg entry inh | HCV inh | HCMV antiviral
Cc1oc(-c2cccc(NC(=O)C3CCCN(C)C3)c2)nc1CNC(=O)c1coc2c1C(=O)CCC2 (centres undefined) | . | -3% | . | . | .
Cc1nc2ccccn2c1-c1ccnn1S(=O)(=O)c1ccc(F)cc1 | . | ? | . | ? | -94*
O=C(NC1CCCCC1)c1ccccc1NC(=S)NC(=O)C1CCC1 | 3% | -18% | ? | 3% | -62*
COCCCNC(=O)c1csc([C@H]2C[C@H](O)[C@@H](CO)O2)n1 | . | -5% | . | . | -100*
O=C(/C=C/c1ccccc1)c1cc(Br)ccc(=O)c1O | ? | ? | 20µM* | ? | -107*
Cc1ccc(Nc2nccc(N(C)c3ccc4c(C)n(C)nc4c3)n2)cc1S(N)(=O)=O | . | . | . | . | -84*
CCC(C)n1c(=O)c2sccc2n2c(CCCC(=O)Nc3ccc(F)cc3)nnc12 (centres undefined) | -10%[46.1 µM] | -1% | . | . | -65*
COc1cccc(C(=O)Nc2cccc3ccccc23)c1OC | ? | 21% | 8.9µM* | ? | -11
CC(C)Oc1cccc(C(=O)C2CCCN(Cc3ccc4nonc4c3)C2)c1 (centres undefined) | ? | -17% | ? | ? | -20
CC1=CC(Cc2ccc(C)cc2)C(=O)N=N1 (centres undefined) | . | . | 0% | . | .
c1ccc(N2CCN(c3nc(NCc4ccco4)c4ccccc4n3)CC2)cc1 | ? | 28µM* | ? | 1µM* | -6
CC(=O)Oc1ccc(C(=O)NCCc2ccccc2)cc1 | 7.1µM* | -21% | ? | 4% | -3
CCC(=NCCN1CCCCC1)c1c(O)n(C)c(=O)n(C)c1=O | 13% | -1% | -7% | 15% | 18
CCc1ccc(NC(=O)CCCc2nnc3n(C(C)CC)c(=O)c4sccc4n23)cc1 (centres undefined) | 1%[46.1 µM] | -15% | . | . | ?
CN1CCN(CC(=O)N2CCn3c4c(c5cc(C6CCCCC6)ccc53)CCCC42)CC1 (centres undefined) | ? | ? | ? | 7.9µM* | .
COc1ccc(N(C(=O)Cn2nnc3ccccc32)C2(C(=O)NC3CCCC3)CCCCC2)cc1 | -8% | . | ? | 5.6µM* | ?
CC(=O)c1ccc(NS(=O)(=O)c2ccc(C)cc2)cc1 | -5% | 62% | -15%[46.1 µM] | 28% | 26
COc1ccccc1CNc1nc(NCC2CC2)nc2ccsc12 | . | 25µM* | . | . | -70*
N#Cc1c(N)n(CCNC(=O)c2cccs2)c2nc3ccccc3nc12 | -13% | -12% | -2% | 9% | -34
Cc1ccc(-c2nnc(/C=C/c3ccccc3)o2)cc1 | ? | 38% | ? | 8% | 2
Cc1ccc(O)c(NC(=O)c2cccc(S(=O)(=O)N3CCCCC3)c2)c1 | -14% | -8% | -16%[46.1 µM] | 11µM* | -25
